# Most compounds without a hit are left out; they make up all but 3.6% or so of the library.
# Wnt act – Wnt/beta-catenin pathway activators, primary screen, cell-based, plate reader, single point. actives 1.2% (n = 300,000). activation, % at 9.35 µM. Wnt/beta-catenin reporter cell assay, activator; in the data active means activation above about 30%, passing the limit was not always enough; inconclusive means no clear call, values can overlap the other calls
# APOBEC3G inh – APOBEC3G DNA deaminase inhibitors, primary screen, biochemical, fluorescence, single-stranded DNA substrate, uHTS | actives 0.28% (n = 330,000) | DNA dC->dU-editing enzyme APOBEC-3G (Homo sapiens), Q9HC16 | AID 493012, 2011 | recombinant A3G, ssDNA deamination FAM/TAMRA fluorescence | inhibition, % at 20 µM;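 active means inhibition of at least 40% at 20 µM, with no more than 30% in the related APOBEC3A deaminase screen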
# Target sequence (Q9HC16 whole entry, looked up): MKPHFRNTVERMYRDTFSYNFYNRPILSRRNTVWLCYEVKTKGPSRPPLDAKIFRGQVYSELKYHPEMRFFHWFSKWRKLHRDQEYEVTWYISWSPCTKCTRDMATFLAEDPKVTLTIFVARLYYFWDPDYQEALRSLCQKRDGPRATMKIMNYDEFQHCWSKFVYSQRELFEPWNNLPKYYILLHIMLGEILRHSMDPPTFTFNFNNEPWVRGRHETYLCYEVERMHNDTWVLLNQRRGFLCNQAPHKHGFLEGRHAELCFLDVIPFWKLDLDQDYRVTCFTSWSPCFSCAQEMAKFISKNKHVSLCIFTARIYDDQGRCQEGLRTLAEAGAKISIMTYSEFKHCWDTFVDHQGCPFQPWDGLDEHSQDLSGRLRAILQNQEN
# PHOSPHO1 block – PubChem AID 1565; Phosphoethanolamine/phosphocholine phosphatase (Homo sapiens), Q8TCT1; inhibition, % at 13.3 µM; actives 1.1% (n = 290,000); recombinant PHOSPHO1, absorbance phosphatase assay; in the data active means inhibition above about 60%
# Target sequence (Q8TCT1 whole entry, looked up): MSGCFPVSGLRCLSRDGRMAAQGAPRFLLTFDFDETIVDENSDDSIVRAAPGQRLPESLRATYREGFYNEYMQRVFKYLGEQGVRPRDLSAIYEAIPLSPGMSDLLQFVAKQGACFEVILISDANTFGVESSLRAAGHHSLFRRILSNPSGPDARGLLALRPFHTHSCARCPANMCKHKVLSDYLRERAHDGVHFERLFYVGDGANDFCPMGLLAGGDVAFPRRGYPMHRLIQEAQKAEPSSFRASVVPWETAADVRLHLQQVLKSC
# esBAF inh – Bmi1 luciferase reporter increase in mESCs, primary screen, esBAF inhibitor project, mouse ES cells, Bmi1 luciferase knock-in, single point. 24 h; 100% = twice the neutral-well signal. reporter increase, % at 12.5 µM. actives 2% (n = 350,000). AID 602393, 2012; in the data active means activation above about 40%; inconclusive means no clear call, values can overlap the other calls;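 further: a rise in the Bmi1 reporter signal indicates esBAF inhibition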
# A3A deaminase – APOBEC3A ssDNA deaminase inhibitors, primary screen, selectivity assay for APOBEC3G inhibitor project, biochemical, FAM/TAMRA oligo cleavage fluorescence; DNA dC->dU-editing enzyme APOBEC-3A (Homo sapiens), P31941; AID 493011, 2011; recombinant A3A, FAM/TAMRA ssDNA deamination fluorescence; actives 0.41% (n = 330,000); inhibition, % at 20 µM;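 active means at least 40% inhibition at 20 µM here, with at most 30% in a related deaminase screen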
# MITF act – activators of MITF-driven TRPM1 promoter reporter, primary screen, cell-based, SK-MEL-5, luciferase, single point; actives 0.75% (n = 300,000); AID 588334, 2011; activation, % at 12.5 µM; SK-MEL-5 TRPM1-promoter luciferase, 24 h; % of positive control, neutral wells = 0;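 active means mean activation of at least 80% with every replicate also reaching 80%; inconclusive means mean reaches 80% but some replicate falls short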
# A number is an active result; – = inactive; ? = inconclusive; · = no result shown.
SMILES,Wnt act,APOBEC3G inh,PHOSPHO1 block,esBAF inh,A3A deaminase,MITF act
CC(=O)NC(CC(=O)NNC(=O)COc1c(C)cccc1C)c1ccccc1 (stereo not drawn),62,–,·,·,–,–
O=C(CSCc1ccccc1Cl)Nc1ccc2c(c1)OCCO2,–,–,–,–,–,135
COc1ccccc1NC(=O)c1ccc(-c2ccccc2[N+](=O)[O-])o1,–,–,–,·,–,94
Cc1ccc(C2C(C(=O)c3cccs3)=C(O)C(=O)N2c2ccc(S(N)(=O)=O)cc2)cc1 (stereo not drawn),–,–,–,·,–,–
CCc1ccc(-n2c(Cn3nc(C(F)(F)F)cc3C)n[nH]c2=S)cc1,·,–,89,–,–,–
COc1cccc(C#CC2=CC(=O)CC(C)(C)C2)c1,–,·,·,134,·,·
CC(C)[C@H](NC(=O)c1ccccc1F)C(=O)NCCc1ccccc1,–,–,–,–,–,–
Cc1ccc(OCc2ccc(C(=O)NCC3CCCO3)cc2)cc1 (stereo not drawn),–,–,–,·,–,–
CCOc1ccccc1NC(=S)NCc1ccco1,·,–,82,–,–,–
CS(=O)(=O)Nc1ccc2c(c1)[C@H]1C[C@@H](CC(=O)NCc3cccnc3)O[C@H](CO)[C@H]1O2,·,·,·,–,·,·
COc1cc(/C=C/C(=O)NC(=O)c2ccccc2O)ccc1O,–,–,–,?,–,84
Cc1cccc(C)c1NC(=O)/C(C#N)=C/c1ccc(-c2ccc(C(=O)O)cc2)o1,–,–,–,128,–,·
COc1ccccc1C1=NOC(C)(c2sc(-c3ccc(Cl)cc3)nc2C)C1 (stereo not drawn),–,–,–,42.8,–,–
Clc1ccc(CONc2ncnc3nonc23)c(Cl)c1,–,–,–,53.3,–,–
O=[N+]([O-])c1ccccc1/C=N/N1CCN(Cc2ccccc2)CC1,–,–,–,?,–,–
O=C(COc1ccc(F)c(Cl)c1)NC(=O)NC1CCCC1,–,·,·,–,·,·
OCC1OC(n2cnc3c(SCc4ccccc4)ncnc32)C(O)C1O (stereo not drawn),–,·,·,·,·,·
CCOC(=O)Nc1ccc2c(C)cc(=O)oc2c1,–,–,–,43,–,103
CCn1c(Cc2ccccc2)nnc1SCC(=O)Nc1nccs1,–,–,–,–,–,–
O=C(Nc1cccnc1Cl)c1cc(-c2ccco2)on1,58.5,–,–,45.7,–,·
COc1cccc2cc(-c3cn4ccc(C)cc4n3)c(=O)oc12,·,–,·,105,–,–
Cc1ccc(C(=O)NC(=S)Nc2ccc(N3CCN(C(=O)c4ccco4)CC3)cc2)cc1,–,–,–,–,–,–
NC(=O)c1sc2nc3c(c(-c4ccco4)c2c1N)CCC3,–,–,–,–,–,–
Cc1ccc(NC(=O)c2ccc3c(c2)nnn3C)cc1,39.2,–,–,·,–,–
N=c1c[n+](-c2ccc(Cl)cc2)[n-]o1,·,–,93,–,–,–
SMILES,Wnt act,APOBEC3G inh,PHOSPHO1 block,esBAF inh,A3A deaminase,MITF act
COc1ccc(OCc2nnc(SCC(=O)Nc3ccc(C)cc3)o2)cc1,–,–,–,–,–,–
CCc1ccc(-n2c(SCC(=O)c3ccc4c(c3)NC(=O)CO4)nc3ccccc3c2=O)cc1,–,–,60,–,–,–
CCC(c1nnc(SCC(=O)NCCc2ccc(Cl)cc2Cl)o1)N(C)C (stereo not drawn),·,–,67,–,–,–
O=C(NCC1CC1)Nc1ccc(Cl)cc1,–,–,–,67.9,–,?
O=C(OCC(=O)c1ccc[nH]1)C1=COCCO1,–,–,·,–,–,–
CC(=O)c1c(C)[nH]c(C(=O)OCC(=O)NCc2ccc(Cl)cc2)c1C,–,–,·,–,–,·
Clc1cccc(/C=N/Nc2ncnc3ccccc23)c1,·,–,–,53,–,·
COc1ccccc1NC(=O)COc1ccc(Br)cc1CNCCCN1CCOCC1,–,–,70,–,–,–
COc1ccc(NC(=S)N2CCC(C(O)(c3ccccc3)c3ccccc3)CC2)cc1,·,–,–,·,–,–
CCSc1nc2ccccc2n1CC(=O)OC,–,–,–,–,–,–
COC(=O)c1cn[nH]c1NC(=S)Nc1ccccc1C,–,–,–,67,–,?
COc1ccc(NC(=O)c2cc(-c3ccccc3Cl)on2)cc1,?,–,–,63.0,–,·
Cn1cccc1C(=O)OCC(=O)c1c[nH]c2ccccc12,–,–,·,·,–,112
CN(C)c1ccc(C(=O)OCC(=O)c2ccc[nH]2)cc1,–,–,·,72,–,137
Nc1nc(Nc2ccccc2)nc(N2CCCC2)c1[N+](=O)[O-],–,–,–,50,–,–
C[C@H](CO)N1C[C@H](C)[C@H](CN(C)Cc2ccc(Oc3ccccc3)cc2)Oc2c(NC(=O)Nc3ccccc3)cccc2C1=O,·,·,·,–,·,·
Cc1ccsc1C(=O)OCC(=O)N1C(C)CCCC1C (stereo not drawn),–,–,·,79,–,–
COc1ccc(S(=O)(=O)N2CCC(NC(=O)Nc3ccc(C)cc3)CC2)cc1,–,–,60,–,–,–
O=C(COc1ccc(Cl)cc1Cl)NC(=O)NC1CCCC1,–,–,·,48,–,127
O=C(Cn1cnc2c(nnn2-c2ccccc2)c1=O)N1CCOCC1,–,–,–,–,–,–
COc1ccc(OCCn2c(=O)sc3ccccc32)cc1,–,–,–,·,–,–
Cc1cc(C(=O)Cn2nc(C(=O)O)c3ccccc3c2=O)c(C)n1CC(F)(F)F,–,–,–,43.6,–,?
COCC(=O)N1CCCCN2[C@H](CO)[C@@H](c3ccc(-c4ccc(C)cc4)cc3)[C@@H]2C1,·,·,·,–,·,·
C[C@@H]1CN([C@H](C)CO)C(=O)c2cc(NC(=O)Nc3ccc4c(c3)OCO4)ccc2O[C@@H]1CN(C)Cc1ccc(Oc2ccccc2)cc1,·,·,·,–,·,·
CC(=O)N1[C@@H]2c3ccc(-c4ccc(F)cc4)c(=O)n3C[C@@H]2[C@@H](CO)[C@@H]1C(=O)NC1CCC1,·,·,·,–,·,·
O=C(COc1ccccc1Cl)Nc1ccccc1C(=O)N1CCCCC1,–,–,–,61,–,–
CCCCn1c(SCC(=O)c2ccc(O)cc2O)nc2cc(S(N)(=O)=O)ccc21,–,–,–,–,–,–
Cc1cc(OCc2ccc(C(=O)n3cccn3)o2)ccc1Cl,46.8,–,–,·,–,–
Cc1ccc(SCCC(=O)N2CCC(C)CC2)cc1,?,–,–,59,–,·
Cc1cccc(/C=C(\c2nc3ccccc3[nH]2)S(=O)(=O)c2ccccc2)c1,40.5,·,–,–,·,–
